Test results: ChEMBL document CHEMBL4513135, “CO-ADD screening of IQOG CSIS (Spain) compounds”
Where “and” joins values, the source holds several entries; their conditions need not be identical. Identical values can stand only once. Entries with a potency or affinity are not part of this list.

Assays:
Staphylococcus aureus = conditions: Concentration 32 ug.mL-1; ASSAY_TEST Inhibition of Bacterial Growth; detection method Absorption (OD600); MEDIA CAMHB; plate type 384well; NBS; CORNING #3640; time 18 hr
Escherichia coli = conditions: Concentration 32 ug.mL-1, ASSAY_TEST Inhibition of Bacterial Growth, detection method Absorption (OD600), MEDIA CAMHB, plate type 384well, NBS, CORNING #3640, time 18 hr

Row | SMILES | Inhibition (Staphylococcus aureus) | Inhibition (Escherichia coli) | Inhibition (Escherichia coli; 32 ug/mL)
1 | N#Cc1c(N)nc(NCc2ccccc2)c(C#N)c1-c1ccccc1 | -2.03% | -5.8% | 
2 | O=C1OC(c2ccccc2)=NC1=Cc1ccc(Cl)cc1 | 14.11% | 10.9% | 
3 | C#CCN(C)c1nc(N)c(C#N)cc1C#N |  |  | -6.57% and -4.54%
4 | CNCc1cc2cc(OC)ccc2n1C.Cl | 10.42% | -0.77% | 
5 | Cn1c(C(=O)O)cc2cc(OCCCC3CCN(Cc4ccccc4)CC3)ccc21 | 27.49% | -8.76% | 
6 | Cn1c(CNNC(=O)Cc2cccc3ccccc23)cc2ccccc21 | -5.85% | -4.9% | 
7 | CCOc1nc(N)c(C#N)cc1C#N | 33.34% | -14.2% | 
8 | COc1ccc(C2C(C#N)=C(N)Oc3c2ccc2ccccc32)c(OC)c1 (centres undefined) | 5.1% | 0.79% | 
9 | CCOC(=O)/C(C#N)=C\c1ccc([N+](=O)[O-])cc1 | 32.65% | 19.98% | 
10 | Cc1nc(NO)c2c(C)nn(-c3ccccc3)c2n1 | 6.32% | 4.93% | 
11 | COc1cccc(C=C2N=C(c3ccccc3)OC2=O)c1OC(C)=O | 5.66% | 4.51% | 
12 | COC(=O)C(=Cc1ccc(OC)cc1)NC(=O)c1ccccc1 | 17.26% | 11.52% | 
13 | O=C(N/N=C/c1c[nH]c2ccccc12)c1ccc(Cl)cc1 | 3.32% | 9.43% | 
14 | C#CCN(C)c1nc(Sc2ccccc2)c(C#N)c(-c2ccccc2)c1C#N | 6.49% | 1.09% | 
15 | Cc1nc2c3cnn(-c4ccccc4)c3nc(C)n2n1 | 14.43% | 10.35% | 
